Assay in all cases: NCI-60 one-dose screen, 48 h (100 = growth as untreated, 0 = no growth, -100 = all killed)
For experiment [1], the system named is NCI-H23 lung. The note with it: 10 µM.
Experiment [2] concerns NCI-H226 lung. Conditions: 10 µM.
The test system of experiment [3] is NCI-H322M lung. Conditions: 10 µM.
The subject of experiment [4] is HOP-62 NSCLC. The note with it: 10 µM.
In experiment [5] the test system is NCI-H460 lung. The note with it: 10 µM.
In experiment [6] the test system is HOP-92 NSCLC. Conditions: 10 µM.
Experiment [7] has as its system NCI-H522 lung. Conditions: 10 µM unless noted.
In experiment [8] the test system is A549/ATCC NSCLC. The note with it: 10 µM.
In experiment [9] the test system is 786-0 renal. Conditions: 10 µM.
Experiment [10] deals with COLO 205 colon. Conditions: 10 µM.
Experiment [11] concerns DU-145 prostate. The note with it: 10 µM unless noted.
For experiment [12], the system named is K-562 leukemia. Conditions: 10 µM.
The subject of experiment [13] is MALME-3M melanoma. Conditions: 10 µM.
Experiment [14] has as its system MDA-MB-231 breast. The note with it: 10 µM.
Experiment [15] deals with RXF 393 renal. Conditions: 10 µM unless noted.
Experiment [16] deals with SF-268 CNS. The note with it: 10 µM.
The subject of experiment [17] is SF-295 CNS. Conditions: 10 µM.
In experiment [18] the test system is SF-539 CNS. Conditions: 10 µM.
The subject of experiment [19] is UACC-257 melanoma. Conditions: 10 µM.
Experiment [20] concerns M14 melanoma. The note with it: 10 µM.

The structures appear in SMILES notation. Several values for one entry are separate records, joined by “and”; a condition that tells them apart may be missing. Equal entries are not always repeated. Compounds without any hit were thinned out: in the full panel of roughly 83,000, 20% have a hit.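 Method: cells in 96-well plates; compound added at one concentration; 48 h incubation; percent growth measured; values under 10 scored active.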 Activity calls are given as the source filed them.

Take `CC(=O)OCC(OC(C)=O)C(OC(C)=O)C(OC(C)=O)C(OC(C)=O)C(/C=N/Nc1ccccc1)=N/Nc1ccccc1` (stereo not drawn): the growth was 79.9% (inactive) in [1]; 72.7% (inactive) in [2]; 65% (inactive) in experiment [3]; 66.8% (inactive) in [4]; 65.2% (inactive) in experiment [5]; 79.5% (inactive) in [6]. Besides, the growth is 40.6% (inactive) in experiment [7]; 60.9% (inactive) in [8]; 63.6% (inactive) in [9]; 97.1% (inactive) in experiment [10]; 78.4% (inactive) in [11]; 22.4% (inactive) in experiment [12]. Further, the growth in experiment [13] was 84.5% (inactive); in experiment [14], 58.8% (inactive); in experiment [15], 77% (inactive); in experiment [16] it was 71.5% (inactive); in experiment [17] it was 46.6% (inactive); in experiment [18], 89.9% (inactive). Also, the growth in experiment [19] was 82.3% (inactive).
For `CN(C)C(=S)SC(=S)N(C)C`, the growth in experiment [1] was 92.1% (inactive) and 108% (inactive); in experiment [2], 104% (inactive); in [3] it was 101% (inactive) and 86% (inactive); in experiment [4], 112% (inactive) and 103% (inactive); in experiment [5] it was 98.7% (inactive) and 91.3% (inactive); in experiment [6] it was 97.9% (inactive) and 108% (inactive). Besides, the growth was 77.4% (inactive) and 61.1% (inactive) in experiment [7]; 95.9% (inactive) and 86.6% (inactive) in experiment [8]; 96.7% (inactive) and 105% (inactive) in experiment [9]; 81.5% (inactive) and 49.1% (inactive) in [10]; 108% (inactive) and 104% (inactive) in experiment [11]; 58% (inactive) and 75.7% (inactive) in [12]. In addition, the growth in experiment [13] was 84.7% (inactive) and 85% (inactive); in experiment [14], 105% (inactive) and 122% (inactive); in [15] it was 108% (inactive) and 109% (inactive); in [16], 107% (inactive) and 95.8% (inactive); in experiment [17], 100% (inactive) and 101% (inactive); in experiment [18] it was 93.5% (inactive) and 101% (inactive). Besides, the growth in experiment [19] was 96.5% (inactive) and 77.5% (inactive).
In the case of `O=C(/C=C/c1cccnc1)c1ccccc1`, the growth was 96.6% (inactive) in experiment [1]; 96.6% (inactive) in experiment [2]; 113% (inactive) in experiment [3]; 108% (inactive) in [4]; 87.6% (inactive) in experiment [5]; 84% (inactive) in [6]. For the same compound, the growth was -44.2% (active) in experiment [7]; 99.3% (inactive) in experiment [8]; 93.7% (inactive) in [9]; 101% (inactive) in [10]; 105% (inactive) in experiment [11]; 28.9% (inactive) in experiment [12]. The growth is 94.2% (inactive) in [13]; 116% (inactive) in experiment [14]; 112% (inactive) in experiment [15]; 100% (inactive) in experiment [16]; 112% (inactive) in experiment [17]; 96.2% (inactive) in experiment [18]. Also, in [19], the growth was 93.5% (inactive).
Turning to `CO[C@H](C(=O)[C@@H](O)[C@@H](C)O)[C@@H]1Cc2cc3cc(OC4CC(OC5CC(O)C(O)C(C)O5)C(O)C(C)O4)c(C)c(O)c3c(O)c2C(=O)[C@H]1OC1CC(OC2CC(OC3CC(C)(O)C(O)C(C)O3)C(O)C(C)O2)C(O)C(C)O1` (stereo partly drawn), the growth was -28.9% (active) in [1]; 10.8% (inactive) in experiment [2]; 5.87% (active) in experiment [3]; 7.51% (active) in experiment [4]; 2.6% (active) in experiment [5]; -1.5% (active) in experiment [6]. Moreover, the growth is -44.7% (active) in experiment [7]; 2.67% (active) in experiment [8]; 2.93% (active) in experiment [9]; -67.5% (active) in experiment [10]; 24.7% (inactive) in experiment [11]; 6.76% (active) in experiment [12]. Further, the growth in experiment [13] is -54.6% (active); in experiment [14] it was 14.6% (inactive); in experiment [15] it was 5.86% (active); in experiment [16], 12.3% (inactive); in experiment [17], 19.1% (inactive); in experiment [18] it was -20.2% (active). In addition, the growth in experiment [19] is 4.4% (active); in experiment [20] it was -71.5% (active).
As for `Nc1ccc2cc3ccc(N)cc3nc2c1`, the growth was 101% (inactive) and 3.42% (active) in experiment [1]; 87% (inactive) and -2.76% (active) in experiment [2]; -7.06% (active) in experiment [3]; 6.72% (active) in [4]; 102% (inactive) and 0.17% (active) in experiment [5]; 96.7% (inactive) and -1.28% (active) in experiment [6]. The growth is -50.9% (active) in experiment [7]; 84.3% (inactive) and 2.08% (active) in experiment [8]; 113% (inactive) and 43.8% (inactive) in experiment [9]; 109% (inactive) and -39.2% (active) in experiment [10]; 112% (inactive) and 24.3% (inactive) in experiment [11]; 9.74% (active) in experiment [12]. Moreover, the growth in [13] is 107% (inactive) and -50.9% (active); in experiment [14], 97% (inactive) and 18.4% (inactive); in experiment [15], 127% (inactive) and 8.54% (active); in experiment [16], 115% (inactive) and 18.5% (inactive); in [17], 114% (inactive) and 14.4% (inactive); in experiment [18], 107% (inactive) and 21% (inactive). In addition, the growth in experiment [19] is 107% (inactive) and -17.1% (active).
Regarding `CCN1/C(=C/C=C/C=C/c2sc3ccccc3[n+]2CC)Sc2ccccc21`, the growth in [1] was -22.8% (active); in experiment [2], 11.8% (inactive); in experiment [3], 5.13% (active); in [4], -29% (active); in [5] it was -69.7% (active); in experiment [6] it was -28.3% (active). Besides, the growth in experiment [7] is -57.6% (active); in experiment [8], -64.5% (active); in [9] it was -57.6% (active); in experiment [10] it was -87.7% (active); in experiment [11], -17.2% (active); in experiment [12] it was -46.4% (active). Also, the growth is -32.8% (active) in experiment [13]; 8.54% (active) in experiment [14]; -64.4% (active) in experiment [15]; -75.4% (active) in experiment [16]; -23.8% (active) in [17]; -57% (active) in [18]. In addition, the growth in experiment [19] was -57.7% (active).
For `CCCCCCCCCCCCCCCCCCOCC(COP(=O)([O-])OCC[N+](C)(C)C)OC` (stereo not drawn), the growth in experiment [2] was 93.9% (inactive); in [3], 107% (inactive); in experiment [4] it was 44% (inactive); in experiment [5], 46.4% (inactive); in [6], 59.9% (inactive); in experiment [7], 73% (inactive). The growth in experiment [8] is 97.5% (inactive); in [9] it was 87.6% (inactive); in experiment [10], 2.62% (active); in [11] it was 129% (inactive); in experiment [12], 104% (inactive); in [13], 80.7% (inactive). In addition, the growth is 74.4% (inactive) in experiment [14]; 47.2% (inactive) in experiment [15]; 79.6% (inactive) in [16]; 89.9% (inactive) in experiment [17]; 88.8% (inactive) in experiment [18]; 95% (inactive) in experiment [19].
